Test systems include SR leukemia; RPMI-8226 leukemia; OVCAR-8 ovarian; OVCAR-5 ovarian; OVCAR-4 ovarian; SK-OV-3 ovarian; HS 578T breast; NCI/ADR-RES ovarian; T-47D breast; BT-549 breast; MDA-MB-435 melanoma; SW-620 colon; MCF7 breast; HCT-116 colon; HCC-2998 colon; KM12 colon; IGROV1 ovarian; OVCAR-3 ovarian.
Common to all, as to test: NCI-60 one-dose screen, 48 h (100 = growth as untreated, 0 = no growth, -100 = all killed)
Common to all, as to conditions: 10 µM unless noted

About 83,000 compounds went through this panel and 20% of them were active in at least one assay; those are over-represented in the sample as a whole.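 A percent growth of 40 corresponds to 60% growth inhibition; 0 means no net growth; -100 means all cells died. Active threshold: below 10.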 Values without a mark were called inactive. Activity calls are given as the source filed them.

For the molecule `COc1c(N2CC3CCCNC3C2)c(F)cc2c(=O)c(C(=O)N/N=C/c3ccc(N(C)C)cc3)cn(C3CC3)c12` (stereo not drawn), the growth in the test with SR leukemia is -33.5% (active); in the test with RPMI-8226 leukemia, 62.9%; in the test on OVCAR-8 ovarian it was 87.3%; in the test on OVCAR-5 ovarian it was 95.7%; in the test with OVCAR-4 ovarian, 90%; in the test with SK-OV-3 ovarian, 114%. In addition, the growth in the test with HS 578T breast is 95.8%; in the test with NCI/ADR-RES ovarian, 81.6%; in the test on T-47D breast, 95.5%; in the test with BT-549 breast it was 121%; in the test on MDA-MB-435 melanoma it was 94%; in the test with SW-620 colon, 80.7%. Further, the growth in the test with MCF7 breast was 44.1%; with HCT-116 colon, 31.3%; with HCC-2998 colon, 89.4%; in the test with KM12 colon, 74.5%.

In the case of `CCOC(=O)c1c(Nc2ccccc2)nn2c(-c3ccccc3)ccnc12`, the growth was 74.4% with SR leukemia; 30.7% with RPMI-8226 leukemia; 96.1% with OVCAR-8 ovarian; 93.4% with OVCAR-5 ovarian; 95.9% in the test on OVCAR-4 ovarian; 102% in the test with SK-OV-3 ovarian. Further, the growth in the test on IGROV1 ovarian was 110%; with HS 578T breast, 91.9%; with NCI/ADR-RES ovarian, 87.6%; in the test with T-47D breast, 91%; in the test with MDA-MB-435 melanoma, 96.1%; with SW-620 colon, 105%. The growth is 91.8% in the test with MCF7 breast, 86.7% with HCT-116 colon, 97.1% with HCC-2998 colon and 88.9% with KM12 colon.

For the molecule `CCn1c2ccccc2c2cc(-n3nncc3-c3ccccc3)ccc21`, the growth in the test on SR leukemia is 10.4%; with RPMI-8226 leukemia, 19.8%; in the test on OVCAR-8 ovarian, 27%; in the test with OVCAR-5 ovarian, 35.4%; with OVCAR-4 ovarian it was 43%; in the test on SK-OV-3 ovarian, 42.4%. For the same molecule, the growth in the test on OVCAR-3 ovarian was 4.2% (active); in the test with HS 578T breast it was 19.3%; with NCI/ADR-RES ovarian, 6.13% (active); in the test with T-47D breast, 61.8%; in the test on MDA-MB-435 melanoma, -14.3% (active); in the test on SW-620 colon, 21.3%. Further, the growth in the test with MCF7 breast is 13.4%; in the test on HCT-116 colon it was 5.07% (active); in the test on HCC-2998 colon, 15.2%; with KM12 colon, 17.1%.

Consider `CNC(=O)c1c(NC(=O)c2ccccc2C(F)(F)F)sc2c1CCC(=O)C2`, for which the growth is 29% in the test with SR leukemia; -0.77% (active) with RPMI-8226 leukemia; 24.6% in the test on OVCAR-8 ovarian; 23.2% in the test on OVCAR-5 ovarian; 16.2% in the test with OVCAR-4 ovarian; 95.7% in the test with SK-OV-3 ovarian. Further, the growth was 11.2% in the test with OVCAR-3 ovarian; 40% in the test on HS 578T breast; 28.1% in the test with NCI/ADR-RES ovarian; 9.8% (active) in the test with T-47D breast; 27.2% in the test on BT-549 breast; 37.5% in the test with MDA-MB-435 melanoma. Also, the growth in the test on SW-620 colon is 21%; in the test with MCF7 breast it was 13.9%; in the test on HCT-116 colon, 8.16% (active); with HCC-2998 colon, 62%; with KM12 colon it was 18.5%.

Regarding `CNc1ncc2cc(-c3ccc(-c4ncccc4F)cc3Cl)c(=O)n(CC3OCC(N)CO3)c2n1` (stereo not drawn), the growth in the test on SR leukemia was 32.2%; with RPMI-8226 leukemia it was 96.1%; with OVCAR-8 ovarian, 65.6%; in the test on OVCAR-5 ovarian, 44.1%; in the test with OVCAR-4 ovarian it was 117%; in the test on SK-OV-3 ovarian, 75.8%. The growth was 90.7% in the test with OVCAR-3 ovarian; 34.6% in the test with HS 578T breast; 79.4% in the test on NCI/ADR-RES ovarian; 72.5% in the test on T-47D breast; 82.1% in the test on BT-549 breast; 105% in the test with MDA-MB-435 melanoma. The growth with SW-620 colon was 99.1%; in the test on MCF7 breast, 101%; with HCT-116 colon, 80.2%; in the test with HCC-2998 colon, 100%; in the test with KM12 colon, 95.7%.

As for `COc1cc(-c2nn(C(C)(C)C)cc2-c2ccnc(NCCCNS(=O)(=O)c3cccc(F)c3)n2)ccc1Cl`, the growth was 50.6% with SR leukemia; 51.8% in the test with RPMI-8226 leukemia; 89.3% in the test on OVCAR-8 ovarian; 80.5% in the test on OVCAR-5 ovarian; 45.8% in the test with OVCAR-4 ovarian; 102% in the test with SK-OV-3 ovarian. The growth in the test with OVCAR-3 ovarian was 85%; with HS 578T breast, 80.3%; in the test with NCI/ADR-RES ovarian it was 74.5%; in the test with T-47D breast, 69.5%; in the test on MDA-MB-435 melanoma it was 77.9%; with SW-620 colon it was 89.7%. Further, the growth with MCF7 breast is 71.3%; in the test with HCT-116 colon, 52.4%; in the test on HCC-2998 colon, 103%; in the test with KM12 colon it was 80.3%.

On to `C#CC(=O)N(c1ccc(OC)cc1OC)C(C(=O)NCC(=O)OCC)c1cccs1` (stereo not drawn), for which the growth was -25% (active) in the test on SR leukemia; -55.3% (active) with RPMI-8226 leukemia; 46.6% with OVCAR-8 ovarian; 2.13% (active) in the test on OVCAR-5 ovarian; 116% in the test on OVCAR-4 ovarian; 89.5% in the test on SK-OV-3 ovarian. For the same molecule, the growth in the test with OVCAR-3 ovarian was -58.9% (active); in the test on HS 578T breast, 20.9%; in the test on NCI/ADR-RES ovarian, 87.5%; with T-47D breast it was 38.1%; in the test on BT-549 breast, 70.3%; with MDA-MB-435 melanoma, 95.5%. Also, the growth in the test on SW-620 colon is 2.04% (active); with MCF7 breast it was 49.1%; with HCT-116 colon it was 41.9%; in the test with HCC-2998 colon, 110%; in the test on KM12 colon it was 28.5%.

Turning to `Nc1ncc(-c2ccc(NS(=O)(=O)c3ccc(Cl)c(Cl)c3)cc2)[nH]1`, the growth in the test on SR leukemia was 76.6%; in the test with RPMI-8226 leukemia it was 59.1%; in the test with OVCAR-8 ovarian, 92.9%; with OVCAR-5 ovarian, 90.4%; with OVCAR-4 ovarian it was 93.9%; in the test with SK-OV-3 ovarian it was 94.5%. In addition, the growth was 79.5% with HS 578T breast; 98.3% with NCI/ADR-RES ovarian; 76.7% with T-47D breast; 69.9% in the test with BT-549 breast; 96.4% in the test on MDA-MB-435 melanoma; 91.3% in the test with SW-620 colon. Moreover, the growth with MCF7 breast is 75%; with HCT-116 colon, 99.3%; in the test with HCC-2998 colon, 91.2%; in the test with KM12 colon it was 89.6%.

In the case of `Nc1cc(F)ccc1NC(=O)c1ccc(NC(=O)C/C=C/c2cccnc2)cc1`, the growth with SR leukemia is 29.3%; in the test with RPMI-8226 leukemia, 6.2% (active); in the test on OVCAR-8 ovarian, 29.9%; in the test on OVCAR-5 ovarian, 37.2%; in the test on OVCAR-4 ovarian, 48%; with SK-OV-3 ovarian, 54.5%. The growth with OVCAR-3 ovarian was 45.1%; in the test with HS 578T breast it was 49%; with NCI/ADR-RES ovarian, 51%; in the test on T-47D breast, 22.7%; in the test with BT-549 breast, 26.1%; in the test with MDA-MB-435 melanoma, 28%. Besides, the growth is 17.6% in the test on SW-620 colon; 33% with MCF7 breast; 9.59% (active) in the test with HCT-116 colon; 52.8% in the test with HCC-2998 colon; 41.5% with KM12 colon.

For the origin of these results see PubChem BioAssay (NCI).
